Results on five molecules are retold here after PubChem BioAssay.

A short description of assay [1]: rapamycin-like changes in RPL19A-GFP expression – cell-based, S. cerevisiae, multiplex flow cytometry, primary screen (AID 1862).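 Further: lower values mimic rapamycin by blocking the RPL19A rise seen in DMSO cells.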 The following applies: S. cerevisiae RPL19A-GFP strain, flow cytometry fluorescence, 3 h; at 10 µM; stronger effect = lower value.
The nature of assay [2]: TOR pathway GLN3 branch reporter MEP2-GFP changes – S. cerevisiae, multiplex flow cytometry, primary screen (AID 1867;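 active means GFP response, as percent of the DMSO control, above the screen-wide mean plus 3 SD, about 139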;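 further: median GFP channel fluorescence of barcode-gated MEP2-GFP cells measured by flow cytometry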). Particulars: S. cerevisiae MEP2-GFP strain, 3 h, at 10 µM, stronger effect = higher value, 100% means same as DMSO wells. On the technique in general: A flow cytometer gives signals particle by particle.
Assay [3] in a line: TOR pathway RTG branch CIT2 reporter changes – S. cerevisiae, GFP fusion, multiplex flow cytometry, primary screen (AID 1870;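 active means percent response above a set limit, the screen-wide mean plus 3 SD, cut at about 130% in these data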;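 further: barcoded CIT2-GFP strain pooled with four other GFP strains with rapamycin as positive control; median GFP fluorescence per well over plate mean of DMSO wells so 100% = DMSO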). Particulars: S. cerevisiae CIT2-GFP expression, 3 h, at 10 µM, stronger effect = higher value.
Assay [4] is described as follows: TOR pathway LAP4-GFP level changes – S. cerevisiae, multiplex flow cytometry, primary screen (AID 1873;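 active means GFP signal, as percent of the solvent control, above the screen mean plus 3 SD, about 149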). Particulars: S. cerevisiae LAP4-GFP expression, 3 h, at 10 µM, stronger effect = higher value.
Assay [5] is described as follows: yeast AGP1-GFP level changes, GLN3 branch – cell-based, multiplex flow cytometry, S. cerevisiae, primary screen (AID 1887;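 active means GFP signal above the screen-wide mean plus 3 SD, that is over about 124.5% of the solvent control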;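 further: AGP1-GFP fusion strain of S. cerevisiae within a five-strain barcoded multiplex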). The following applies: 3 h, at 10 µM, stronger effect = higher value.
A short description of assay [6]: reduced mouse 2C T cell binding to pMHC/ICAM-1 vesicles – MLPCN validation set, flow cytometry, LFA-1/ICAM-1 modulator project, pilot screen (AID 2523;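 active means response below a set limit, under 55% cells CD8-positive and vesicle-bound, and CD8 cells' 90th-percentile brightness under 279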;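 on vesicle binding response: mean PE anti-B7-1 fluorescence of CD8+ cells relative to row control; 100% = QL9-loaded vesicles with DMSO vehicle in the same plate row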). The following applies: 2C mouse CD8+ T cells, at 7 µM, stronger effect = lower value; double positive events: measured here: CD8+/vesicle+ event percentage.
For assay [7], the target named is Integrin beta-1 (Homo sapiens) + Integrin alpha-4 (Homo sapiens) (UniProt P13612+P05556). The experiment in a line: alpha4beta1 integrin LIBS antibody binding reduction – U937 cells, HUTS-21 mAb, flow cytometry, validation set, VLA-4 allosteric modulator project, pilot screen (AID 2674;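 active means inhibition above 50%, about 3 SD of the validation set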;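 further: antibody binding induced by the VLA-4 ligand LDV present at three times its Kd; 0% = LDV ligand with antibody and no compound and 100% = antibody without LDV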). The following applies: HUTS-21 LIBS mAb binding, at 6.7 µM, stronger effect = higher value, binding induced by LDV ligand.
Sequence of Integrin beta-1 (Homo sapiens) + Integrin alpha-4 (Homo sapiens) (P05556 whole entry, looked up): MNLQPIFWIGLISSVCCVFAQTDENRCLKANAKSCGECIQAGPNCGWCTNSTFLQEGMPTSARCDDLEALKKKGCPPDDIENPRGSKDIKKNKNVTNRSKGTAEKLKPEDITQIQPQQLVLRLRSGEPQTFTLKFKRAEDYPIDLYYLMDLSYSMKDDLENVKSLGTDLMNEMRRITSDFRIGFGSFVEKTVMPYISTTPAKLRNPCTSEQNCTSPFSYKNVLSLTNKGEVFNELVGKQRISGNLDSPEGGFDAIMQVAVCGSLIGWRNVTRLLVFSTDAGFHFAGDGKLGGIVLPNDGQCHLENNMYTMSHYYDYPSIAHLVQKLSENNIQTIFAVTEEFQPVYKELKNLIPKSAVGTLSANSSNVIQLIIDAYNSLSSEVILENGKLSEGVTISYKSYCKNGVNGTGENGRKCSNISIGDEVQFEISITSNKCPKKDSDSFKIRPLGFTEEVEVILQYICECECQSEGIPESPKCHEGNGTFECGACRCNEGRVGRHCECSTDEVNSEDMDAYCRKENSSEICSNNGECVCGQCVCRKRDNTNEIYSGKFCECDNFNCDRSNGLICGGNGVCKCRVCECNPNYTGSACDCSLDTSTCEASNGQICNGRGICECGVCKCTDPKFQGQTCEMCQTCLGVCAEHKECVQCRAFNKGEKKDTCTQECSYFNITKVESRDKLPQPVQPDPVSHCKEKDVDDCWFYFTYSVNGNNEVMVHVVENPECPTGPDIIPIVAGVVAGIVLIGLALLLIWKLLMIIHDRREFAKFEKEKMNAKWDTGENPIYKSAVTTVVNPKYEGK
Sequence of Integrin beta-1 (Homo sapiens) + Integrin alpha-4 (Homo sapiens) (P13612 whole entry, looked up): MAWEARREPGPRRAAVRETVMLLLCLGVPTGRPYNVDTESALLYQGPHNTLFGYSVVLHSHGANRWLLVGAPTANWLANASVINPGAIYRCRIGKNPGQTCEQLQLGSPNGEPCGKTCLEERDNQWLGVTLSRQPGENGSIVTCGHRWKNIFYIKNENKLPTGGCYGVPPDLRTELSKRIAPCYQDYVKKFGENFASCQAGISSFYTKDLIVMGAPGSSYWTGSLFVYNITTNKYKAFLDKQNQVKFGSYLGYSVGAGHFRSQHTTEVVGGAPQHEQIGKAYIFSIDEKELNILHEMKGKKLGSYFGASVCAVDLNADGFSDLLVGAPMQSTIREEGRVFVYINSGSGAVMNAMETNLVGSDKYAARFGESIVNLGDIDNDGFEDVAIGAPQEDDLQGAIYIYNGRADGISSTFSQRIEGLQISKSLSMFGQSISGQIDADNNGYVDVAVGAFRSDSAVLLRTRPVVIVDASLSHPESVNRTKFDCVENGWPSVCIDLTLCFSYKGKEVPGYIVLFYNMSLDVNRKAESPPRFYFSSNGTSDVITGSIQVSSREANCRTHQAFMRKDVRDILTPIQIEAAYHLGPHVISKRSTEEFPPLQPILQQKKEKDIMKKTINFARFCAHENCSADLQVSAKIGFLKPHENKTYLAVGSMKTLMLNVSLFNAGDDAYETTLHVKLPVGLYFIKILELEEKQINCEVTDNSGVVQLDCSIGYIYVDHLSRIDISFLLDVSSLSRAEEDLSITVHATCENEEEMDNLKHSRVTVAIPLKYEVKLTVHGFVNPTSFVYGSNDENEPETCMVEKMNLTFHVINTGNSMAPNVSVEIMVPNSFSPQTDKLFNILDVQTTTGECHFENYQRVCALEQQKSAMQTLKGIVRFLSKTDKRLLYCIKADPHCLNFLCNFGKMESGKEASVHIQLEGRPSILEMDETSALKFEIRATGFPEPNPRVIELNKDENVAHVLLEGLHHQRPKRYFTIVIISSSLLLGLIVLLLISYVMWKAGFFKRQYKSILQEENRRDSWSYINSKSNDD

Assay [8] in a line: calorie-restriction mimetic ROS inhibitors, yeast – validation compound set, pilot screen (AID 2706;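 active means superoxide response below 65% of plate, a cut near 3 SD across the whole screen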;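 further: yeast exposed to compound for one week at 30 degrees C before staining; 100% = mean of all compound wells on the same plate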). Particulars: S. cerevisiae aging, superoxide DHE fluorescence; at 10 µM; stronger effect = lower value.
Assay [9] has as its target Beta-adrenergic receptor kinase 1 (Homo sapiens) (UniProt P25098). The experiment in a line: GRK2 binders displacing RNA aptamer, biochemical, validation, human GRK2, bead flow cytometry (AID 488806;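 active means aptamer binding inhibition above 30%, about 3 SD of noise from non-fluorescent compounds; inactive means inhibition at or below 30%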). The following applies: bead-bound GRK2, FAM-aptamer displacement, at 10 µM, stronger effect = higher value.
Assay [10] addresses Beta-2 adrenergic receptor (Homo sapiens) (UniProt P07550). As to the kind of experiment: agonist-induced loss of surface beta2AR – cell-based, FAP fluorogen, flow cytometry, validation set, pilot screen (AID 504459;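 active means percent response above 42, roughly 3 SD of non-fluorescent test compounds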;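 further: agonist-driven loss of surface beta2AR via internalization measured by FAP dye flow cytometry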). The following applies: Am2.2-beta2AR cells, at 10 µM, stronger effect = higher value.
For assay [11], the target named is AP-2 complex subunit beta (Homo sapiens) (UniProt P63010). As to the kind of experiment: beta-arrestin/AP2 interaction blockers – biochemical, validation set, GST-AP2 beads, flow cytometry, pilot screen (AID 504541;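 active means inhibition above 54%, about 3 SD of non-fluorescent compounds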;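 further: AP2 carries R879A mutation and is captured from E. coli lysate; bead-bound FITC arrestin peptide fluorescence measuring arrestin peptide binding to AP2; 0% = DMSO wells and 100% = excess unlabeled arrestin peptide control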). Particulars: FITC arrestin peptide, at 10 µM, stronger effect = higher value, AP2 beta2 appendage fragment, R879A mutant.
Sequence of AP-2 complex subunit beta (Homo sapiens) (P63010 whole entry, looked up, the tested form may be a part, one chain of several): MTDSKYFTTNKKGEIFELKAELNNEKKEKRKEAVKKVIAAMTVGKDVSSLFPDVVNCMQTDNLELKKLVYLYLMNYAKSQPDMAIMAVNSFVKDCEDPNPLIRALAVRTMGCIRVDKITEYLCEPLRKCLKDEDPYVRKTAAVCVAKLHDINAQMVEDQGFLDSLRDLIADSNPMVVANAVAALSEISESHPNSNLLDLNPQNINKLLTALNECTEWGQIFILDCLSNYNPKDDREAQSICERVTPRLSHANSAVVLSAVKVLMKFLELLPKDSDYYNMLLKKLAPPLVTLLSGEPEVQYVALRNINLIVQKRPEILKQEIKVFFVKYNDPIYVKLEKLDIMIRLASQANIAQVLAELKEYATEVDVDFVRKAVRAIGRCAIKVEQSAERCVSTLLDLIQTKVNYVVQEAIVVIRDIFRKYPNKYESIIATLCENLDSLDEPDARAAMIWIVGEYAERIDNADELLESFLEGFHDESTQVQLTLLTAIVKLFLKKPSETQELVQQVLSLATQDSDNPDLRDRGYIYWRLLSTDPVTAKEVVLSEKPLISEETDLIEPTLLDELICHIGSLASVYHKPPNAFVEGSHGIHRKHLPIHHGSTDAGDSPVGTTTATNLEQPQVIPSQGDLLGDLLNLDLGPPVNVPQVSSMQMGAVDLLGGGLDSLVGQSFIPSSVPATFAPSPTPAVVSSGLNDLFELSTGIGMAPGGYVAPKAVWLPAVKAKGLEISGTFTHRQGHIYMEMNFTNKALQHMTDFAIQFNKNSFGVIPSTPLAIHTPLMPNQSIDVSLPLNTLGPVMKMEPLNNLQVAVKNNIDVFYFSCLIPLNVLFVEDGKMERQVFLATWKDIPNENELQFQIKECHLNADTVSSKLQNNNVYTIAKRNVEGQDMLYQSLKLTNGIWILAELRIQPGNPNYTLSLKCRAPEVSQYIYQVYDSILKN
The nature of assay [12]: cytosolic pH regulators acting via V-ATPase – S. cerevisiae, pHLuorin, HTS validation (AID 504600; in the data active means response above about 15%;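 further: plate controls were DMSO for no effect and reference compound for full effect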). Particulars: V-ATPase proton transport, at 10 µM, stronger effect = higher value.
Assay [13] deals with anti-desmoglein-3 scFv antibody binding to human DSG3. As to the kind of experiment: blockers of pathogenic pemphigus antibody–desmoglein-3 binding – biochemical, validation compound set, bead-based, flow cytometry, pilot screen (AID 588368;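 active means binding below the plate cutoff, the plate median minus 3 SD, with a reading above zero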;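 further: signal is the median channel fluorescence of bead-bound GFP antibody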). The following applies: Protein G beads, DSG3-Fc, scFv-GFP binding, at 10 µM, stronger effect = lower value.
Assay [14] in a line: Nile Red efflux blockade in pump-expressing yeast – validation compound set, multiplex, phenotypic, pilot screen (AID 588506;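 active means efflux inhibition above 0.42, the validation set average plus 4 SD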;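 further: Nile Red retained in cells so higher fluorescence means more efflux inhibition; 0 = negative control wells and 1 = enniatin B 25 µM full block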). Particulars: S. cerevisiae pump-expressing triplex, Nile Red efflux flow cytometry; at 10 µM; stronger effect = higher value; the pumps come from Candida albicans.
In assay [15] the target is ATP-binding cassette sub-family B member 6 (Homo sapiens) (UniProt Q9NP58). The experiment in a line: blockers of ABCB6-driven porphyrin uptake – K562-ABCB6 cells, flow cytometry, validation set, pilot screen (AID 588550;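 active means inhibition above the screen-wide mean plus 3 SD, about 51%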;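 further: 0% = DMSO wells and 100% = benzethonium chloride 70 µM positive control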). The following applies: K562-ABCB6 porphyrin accumulation, 1 h, at 10 µM, stronger effect = higher value.
Sequence of ATP-binding cassette sub-family B member 6 (Homo sapiens) (Q9NP58 whole entry, looked up): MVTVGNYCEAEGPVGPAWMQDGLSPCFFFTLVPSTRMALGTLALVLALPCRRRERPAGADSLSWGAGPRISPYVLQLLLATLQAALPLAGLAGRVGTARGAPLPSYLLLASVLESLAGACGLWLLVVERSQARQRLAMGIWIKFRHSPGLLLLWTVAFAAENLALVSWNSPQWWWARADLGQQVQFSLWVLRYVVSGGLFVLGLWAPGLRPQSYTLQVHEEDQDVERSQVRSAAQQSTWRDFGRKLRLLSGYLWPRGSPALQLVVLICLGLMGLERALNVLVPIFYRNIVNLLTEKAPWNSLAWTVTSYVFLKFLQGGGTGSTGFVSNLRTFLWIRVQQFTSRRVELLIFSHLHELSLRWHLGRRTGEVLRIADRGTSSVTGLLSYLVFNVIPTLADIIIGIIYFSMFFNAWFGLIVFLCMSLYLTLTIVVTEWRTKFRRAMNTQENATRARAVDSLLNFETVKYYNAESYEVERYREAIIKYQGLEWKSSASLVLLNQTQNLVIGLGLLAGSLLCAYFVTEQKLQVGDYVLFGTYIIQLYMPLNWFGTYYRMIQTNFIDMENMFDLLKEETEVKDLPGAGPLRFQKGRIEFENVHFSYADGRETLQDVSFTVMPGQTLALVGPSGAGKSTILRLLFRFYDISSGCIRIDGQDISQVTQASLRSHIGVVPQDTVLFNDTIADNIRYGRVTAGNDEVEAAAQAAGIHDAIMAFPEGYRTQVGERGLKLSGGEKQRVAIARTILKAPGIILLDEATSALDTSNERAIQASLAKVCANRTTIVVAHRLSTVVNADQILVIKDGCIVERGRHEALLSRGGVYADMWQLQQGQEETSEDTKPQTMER
Assay [16] in a line: AML differentiation inducers, ER-HoxA9 marrow cells – cell-based, GFP/MAC1 double positive, flow cytometry, validation set, primary screen (AID 588685;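 active means differentiation response of at least 50%, scaled between solvent and reference control, from cells with both markers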;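 further: compound exposure lasts four days before antibody staining and flow analysis; 0% = DMSO wells and 100% = 5 µM fulvestrant positive control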). Particulars: stronger effect = higher value, normalized: vehicle 0, fulvestrant 100.

Structures are written as SMILES. Inconclusive results are not listed. The source made the active and inactive calls. Unless noted, no stated cut-off is given here; in the data, active means percent of DMSO control GFP below about 86%; inactive means the rest, inconclusive results apart.

Sequence of Beta-adrenergic receptor kinase 1 (Homo sapiens) (P25098 whole entry, looked up): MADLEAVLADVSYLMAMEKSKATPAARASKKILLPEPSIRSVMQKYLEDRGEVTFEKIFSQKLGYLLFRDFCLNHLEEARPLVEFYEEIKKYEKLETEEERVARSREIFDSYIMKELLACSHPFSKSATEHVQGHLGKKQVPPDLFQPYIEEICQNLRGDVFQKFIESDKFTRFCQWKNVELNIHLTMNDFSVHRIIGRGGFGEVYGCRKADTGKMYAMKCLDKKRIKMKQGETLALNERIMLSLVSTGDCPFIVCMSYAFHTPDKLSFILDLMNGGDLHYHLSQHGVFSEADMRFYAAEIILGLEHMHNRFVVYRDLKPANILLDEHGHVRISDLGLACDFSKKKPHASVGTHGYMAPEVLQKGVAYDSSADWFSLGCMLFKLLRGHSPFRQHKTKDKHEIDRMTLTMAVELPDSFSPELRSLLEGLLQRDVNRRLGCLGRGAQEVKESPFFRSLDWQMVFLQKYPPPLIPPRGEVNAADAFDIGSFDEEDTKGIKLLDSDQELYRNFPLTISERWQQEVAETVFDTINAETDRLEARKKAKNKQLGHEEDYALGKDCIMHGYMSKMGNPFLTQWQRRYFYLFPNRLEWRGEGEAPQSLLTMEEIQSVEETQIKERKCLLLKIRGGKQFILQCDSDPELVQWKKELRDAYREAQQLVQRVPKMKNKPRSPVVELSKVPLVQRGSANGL
Sequence of Beta-2 adrenergic receptor (Homo sapiens) (P07550 whole entry, looked up): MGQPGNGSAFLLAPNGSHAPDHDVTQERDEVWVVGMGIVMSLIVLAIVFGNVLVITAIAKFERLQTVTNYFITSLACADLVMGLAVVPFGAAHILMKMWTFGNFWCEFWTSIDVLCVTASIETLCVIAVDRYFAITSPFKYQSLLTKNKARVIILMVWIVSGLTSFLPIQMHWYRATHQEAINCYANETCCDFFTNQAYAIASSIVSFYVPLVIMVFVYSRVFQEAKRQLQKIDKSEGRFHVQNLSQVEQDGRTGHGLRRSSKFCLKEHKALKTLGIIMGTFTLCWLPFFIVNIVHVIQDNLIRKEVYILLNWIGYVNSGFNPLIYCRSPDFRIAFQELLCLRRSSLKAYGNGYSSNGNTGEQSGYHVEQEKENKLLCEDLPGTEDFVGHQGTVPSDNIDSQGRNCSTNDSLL

As a reminder, the inhibition is the change of the read-out against control, counted positive when it falls. For `C[C@H]([C@@H](N)C(=O)N[C@@H](C(=O)O)[C@@H]1O[C@H](n2ccc(=O)[nH]c2=O)[C@@H](O)[C@H]1O)[C@@H](O)c1ccc(O)cn1`, the percent of DMSO control GFP in [1] is 91.5% (inactive). Also, the values for the GFP response vs DMSO in assay [2] and in assay [4] were 130% (inactive) and 82.5% (inactive), respectively. In addition, the percent response of DMSO control in [3] is 93.9% (inactive). Moreover, in assay [5], the GFP response, % of DMSO was 84.5% (inactive). The double positive events in [6] was 59.1%. The vesicle binding response in assay [6] was 184% (inactive). In addition, the inhibition was -9.06% (inactive) in [7], 5.36% (inactive) in [11] and 9% (inactive) in assay [15]. The superoxide response (% of plate) in assay [8] is 117% (inactive). Moreover, in [9], the aptamer binding inhibition was 7% (inactive). In addition, the results for the response in assay [10] and in assay [12] were -4.72% (inactive) and 2.7% (inactive), respectively. Besides, the binding (% of control) in assay [13] is 104% (inactive). For the same molecule, the efflux inhibition (fraction of control) in assay [14] was -0.06 (inactive). Moreover, in assay [16], the differentiation response was 4.09% (inactive).
Take `CC(C)C(=O)Nc1c(O)c2ccccc2[nH]c1=O`: the percent of DMSO control GFP in [1] is 95.6% (inactive). The GFP response vs DMSO was 91.9% (inactive) in assay [2] and 151% (active) in assay [4]. Besides, the percent response of DMSO control in [3] is 93.9% (inactive). In assay [5], the GFP response, % of DMSO was 96.6% (inactive). Besides, the double positive events in assay [6] was 62%. Further, the vesicle binding response in [6] was 220% (inactive). In addition, the inhibition was 6.4% (inactive) in [7], -0.19% (inactive) in assay [11] and 11% (inactive) in [15]. Further, the superoxide response (% of plate) in [8] was 111% (inactive). Moreover, the aptamer binding inhibition in assay [9] is 0% (inactive). Also, the response in assay [10] is 7.52% (inactive); in assay [12], -4.44% (inactive). The binding (% of control) in [13] is 96.6% (inactive). In addition, the efflux inhibition (fraction of control) in assay [14] was 0.15 (inactive). Moreover, the differentiation response in assay [16] is -4% (inactive).
With `COc1ccc(CN2CCC(=O)NC2=O)cc1`, the percent of DMSO control GFP in [1] was 102% (inactive). Further, the GFP response vs DMSO in [2] and in assay [4] was 105% (inactive) throughout. Besides, in assay [3], the percent response of DMSO control was 97.7% (inactive). Further, the GFP response, % of DMSO in assay [5] is 96.5% (inactive). The molecule further yielded a double positive events in assay [6] of 59.9%. The vesicle binding response in assay [6] was 170% (inactive). For the same molecule, the values for the inhibition in assay [7], in assay [11] and in assay [15] were 3.67% (inactive), 33.2% (inactive) and 2% (inactive), respectively. For the same molecule, the superoxide response (% of plate) in assay [8] is 101% (inactive). The aptamer binding inhibition in assay [9] was -2% (inactive). In addition, the response in assay [10] is -1.29% (inactive); in assay [12] it was -0.38% (inactive). Further, the binding (% of control) in [13] is 81.3% (inactive). Also, the efflux inhibition (fraction of control) in assay [14] is 0.08 (inactive). For the same molecule, in [16], the differentiation response is 116% (active).
As for `CCN(CC)CCCNC(=O)C1c2ccccc2Oc2ccccc21`, the percent of DMSO control GFP in assay [1] is 100% (inactive). Moreover, the GFP response vs DMSO in assay [2] was 95.1% (inactive); in [4], 89.4% (inactive). Moreover, the percent response of DMSO control in assay [3] is 95.4% (inactive). For the same molecule, the GFP response, % of DMSO in assay [5] is 97.2% (inactive). The same molecule registered a double positive events in assay [6] of 64.1%. Besides, the vesicle binding response in assay [6] is 1360% (inactive). For the same molecule, the inhibition was 13% (inactive) in assay [7], 17% (inactive) in [11] and -2% (inactive) in assay [15]. In assay [8], the superoxide response (% of plate) is 101% (inactive). Moreover, the aptamer binding inhibition in [9] was 2% (inactive). Also, the values for the response in assay [10] and in [12] were 2.25% (inactive) and -0.98% (inactive), respectively. Besides, the binding (% of control) in assay [13] was 101% (inactive). Also, the efflux inhibition (fraction of control) in assay [14] is 0.49 (active). The differentiation response in assay [16] is 26.6% (inactive).
Turning to `CC1=C(C)C(=O)C(CCCCC#CCCCC#CCO)=C(C)C1=O`, the percent of DMSO control GFP in assay [1] is 99.3% (inactive). Also, the GFP response vs DMSO in assay [2] is 99.6% (inactive); in [4], 108% (inactive). Besides, the percent response of DMSO control in assay [3] was 99.6% (inactive). For the same molecule, the GFP response, % of DMSO in assay [5] was 107% (inactive). The double positive events in assay [6] is 62.8%. For the same molecule, the vesicle binding response in assay [6] was 137% (inactive). Further, the values for the inhibition in assay [7], in assay [11] and in assay [15] were 20.2% (inactive), -0.87% (inactive) and -1% (inactive), respectively. Moreover, the superoxide response (% of plate) in assay [8] is 77.4% (inactive). The aptamer binding inhibition in assay [9] was 4% (inactive). The response is -12.4% (inactive) in [10] and 1.96% (inactive) in assay [12]. The binding (% of control) in assay [13] is 103% (inactive). The efflux inhibition (fraction of control) in [14] was -0.13 (inactive). Moreover, in assay [16], the differentiation response was 5.85% (inactive).
